Laboratory results: PubChem BioAssay
The source made the active and inactive calls. The rule behind the calls is not given here.

System: Aerobactin synthetase IucA (Klebsiella pneumoniae, hypervirulent)
Experiment: biochemical IucA inhibition screen of LOPAC library by absorbance (AID 1346212);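 note: 100% = no compound wells and 0% = no enzyme wells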
Conditions: IucA enzyme assay, absorbance (OD) readout; hits give low values;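 tested at 8 µM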

SMILES	remaining activity
Nc1nc(OCc2ccccc2)c2[nH]cnc2n1	103% (inactive)
CN(C)C/C=C(/c1ccc(Br)cc1)c1cccnc1	107% (inactive)
CCCCNc1c(C(=O)OCC)c(C)nc2c1cnn2CC	121% (inactive)
COC(=O)[C@@H](N)Cc1ccc(O)c(O)c1	107% (inactive)
COc1ccc2c(c1)CC[C@@H]1[C@@H]2CC[C@]2(C)[C@@H](NCCCCCCN3C(=O)C=CC3=O)CC[C@@H]12	111% (inactive)
Nc1nc(Nc2ccccc2)nc2c1ncn2[C@@H]1O[C@H](CO)[C@@H](O)[C@H]1O	106% (inactive)
CN[C@H](CC(C)C)C(=O)N[C@H]1C(=O)N[C@@H](CC(N)=O)C(=O)N[C@H]2C(=O)N[C@H]3C(=O)N[C@H](C(=O)N[C@H](C(=O)O)c4cc(O)cc(O)c4-c4cc3ccc4O)[C@H](O)c3ccc(c(Cl)c3)Oc3cc2cc(c3O[C@@H]2O[C@H](CO)[C@@H](O)[C@H](O)[C@H]2O[C@H]2C[C@](C)(N)[C@H](O)[C@H](C)O2)Oc2ccc(cc2Cl)[C@H]1O	98.6% (inactive)
CNCCCC1c2ccccc2C=Cc2ccccc21	101% (inactive)
Nc1ccn([C@@H]2O[C@H](CO)[C@@H](O)[C@@H]2O)c(=O)n1	119% (inactive)
O=c1cc(-c2ccccc2)[nH]c2nc(Cl)ccc12	117% (inactive)
Cc1nc(N=Nc2cc([N+](=O)[O-])ccc2Cl)c(COP(=O)(O)O)c(C=O)c1O	117% (inactive)
CC(O)C(O)[C@H]1CNc2nc(N)[nH]c(=O)c2N1 (some centres not stated)	102% (inactive)
